This is a sample that favours compounds with a hit; in the whole collection about 1.2% have one here.
CIT2-GFP yeast = yeast TOR pathway CIT2-GFP modulation; S. cerevisiae CIT2-GFP strain, flow cytometry, 3 h; 100 means same as DMSO wells; GFP response vs DMSO, % at 10 µM; 0.065% of 320,000 active;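 active means GFP response relative to DMSO above a set limit, near the screen mean plus 3 SD, cut at about 150% in these data; inconclusive means Fewer than 70 cells measured for a yeast strain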;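 further: ratio of well median GFP fluorescence to mean of DMSO wells on the plate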
LAP4 TOR yeast = yeast TOR pathway LAP4-GFP modulation. S. cerevisiae LAP4-GFP multiplex, flow cytometry GFP, 3 h; median GFP as percent of DMSO wells. GFP response vs DMSO, % at 10 µM. 0.34% of 320,000 active. AID 2023;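 active means GFP response vs DMSO above a set limit, about the screen mean plus 3 SD, cut at about 150% in these data; inconclusive means under 70 cell events counted for the yeast strain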
MEP2 TOR yeast = modulators of TOR pathway MEP2-GFP in S. cerevisiae | S. cerevisiae MEP2-GFP strain, flow cytometry GFP, 3 h; 100% = DMSO control level | GFP response vs DMSO, % at 10 µM | 0.51% of 330,000 active | AID 2016;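 active means GFP response versus DMSO above a set limit, roughly screen mean plus 3 SD, cut at about 180% in these data; inconclusive means fewer than 70 cells counted for a yeast strain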;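 further: median GFP fluorescence of the barcode-gated MEP2-GFP cells per well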
DSG3 Ab inh = blocks pemphigus antibody binding to human desmoglein-3 | P32926 | DSG3-coupled beads, scFv-anti-DSG3-GFP binding, flow cytometry; active compounds read low | binding (percent of control), % at 10 µM | 0.48% of 310,000 active | AID 588358;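 active means binding more than 3 SD below its plate's average and above zero; inconclusive means below that plate limit but binding exactly zero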;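 further: hits lower antibody fragment binding to DSG3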
Target sequence (P32926 whole entry, looked up, the tested form may be a part): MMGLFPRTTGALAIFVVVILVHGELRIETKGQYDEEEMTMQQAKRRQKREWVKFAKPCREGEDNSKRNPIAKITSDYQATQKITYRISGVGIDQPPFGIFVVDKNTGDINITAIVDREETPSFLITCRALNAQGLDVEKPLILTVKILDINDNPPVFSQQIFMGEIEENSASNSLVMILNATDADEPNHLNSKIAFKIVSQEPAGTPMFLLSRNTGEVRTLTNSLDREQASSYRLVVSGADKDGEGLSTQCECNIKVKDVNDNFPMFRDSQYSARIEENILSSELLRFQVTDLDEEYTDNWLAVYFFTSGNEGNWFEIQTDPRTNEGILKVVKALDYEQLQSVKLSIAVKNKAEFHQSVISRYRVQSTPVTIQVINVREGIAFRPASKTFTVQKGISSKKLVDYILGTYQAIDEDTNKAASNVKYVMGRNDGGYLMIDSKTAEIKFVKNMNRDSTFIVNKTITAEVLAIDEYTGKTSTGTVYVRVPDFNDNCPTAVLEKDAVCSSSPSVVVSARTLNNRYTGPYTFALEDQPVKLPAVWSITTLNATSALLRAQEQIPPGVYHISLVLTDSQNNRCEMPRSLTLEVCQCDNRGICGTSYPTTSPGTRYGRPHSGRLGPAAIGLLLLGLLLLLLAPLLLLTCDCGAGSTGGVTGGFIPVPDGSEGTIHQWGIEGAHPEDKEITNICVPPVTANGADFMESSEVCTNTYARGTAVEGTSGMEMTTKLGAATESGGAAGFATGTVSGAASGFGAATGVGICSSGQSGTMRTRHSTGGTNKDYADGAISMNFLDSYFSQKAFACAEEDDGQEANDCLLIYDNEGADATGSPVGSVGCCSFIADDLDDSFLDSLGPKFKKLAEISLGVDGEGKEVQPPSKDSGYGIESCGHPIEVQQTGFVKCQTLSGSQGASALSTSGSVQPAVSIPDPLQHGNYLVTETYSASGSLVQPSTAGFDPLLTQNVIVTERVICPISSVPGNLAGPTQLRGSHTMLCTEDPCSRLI
AGP1 TOR yeast = modulators of TOR pathway AGP1-GFP in S. cerevisiae; 0.02% of 320,000 active; AID 2066; GFP response vs DMSO, % at 10 µM; S. cerevisiae AGP1-GFP multiplex flow cytometry, 3 h; GFP as percent of DMSO wells;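 active means GFP response relative to DMSO above a set limit, near screen average plus 3 SD, cut at about 150% in these data; inconclusive means fewer than 70 cells counted for the yeast strain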;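 further: median GFP channel fluorescence of the gated AGP1 strain per well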
RPL19A TOR yeast = alters RPL19A-GFP fluorescence in TOR pathway yeast screen | S. cerevisiae RPL19A-GFP strain, flow cytometry, 3 h; active compounds read low | percent response vs DMSO, % at 10 µM | 0.3% of 330,000 active;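 active means percent response vs DMSO below 50%; inconclusive means fewer than 70 events counted for the yeast strain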;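 further: median channel GFP fluorescence of the barcoded RPL19A-GFP strain; ratio of sample median GFP to plate DMSO average so 100% = DMSO; lower means less RPL19A-GFP as with rapamycin TOR inhibition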
* = called active by the depositor; ? = inconclusive; . = not tested or not shown; [ ] = dose if it differs, or a comment.

SMILES	CIT2-GFP yeast	LAP4 TOR yeast	MEP2 TOR yeast	DSG3 Ab inh	AGP1 TOR yeast	RPL19A TOR yeast
COc1ccc(C(=O)NNC(=S)NC(=O)c2ccco2)cc1	93	119	100	99	105	106
COc1ccc(S(=O)(=O)N2CCN(C(=O)CCCN3C(=O)NC4(CCCC4)C3=O)CC2)cc1	.	.	.	103	.	.
COc1ccccc1C(=O)OCC(=O)Nc1ccccc1OC(F)F	81	87	96	109	95	94
CNC(=S)N/N=C/c1c(C)nn(-c2cccc(Cl)c2)c1Cl	100	101	102	27*	94	100
O=C(O)c1cc(=S)nc[nH]1	.	.	.	92	.	.
CC(Oc1ccc(C(C)(C)C)cc1)C(=O)NC1CC(C)(C)NC(C)(C)C1 (configuration not stated)	100	89	94	?	102	101
Cn1c(=O)c2c(nc(Br)n2Cc2ccccc2Cl)n(C)c1=O	95	98	104	108	102	102
COc1ccc2c(c1)cc(C(=O)N[C@@H](Cc1ccccc1)C(=O)O)n2C	?	86	467*[may fluoresce violet]	104	?	18*[may fluoresce violet]
NC(=O)CC(NC(=O)Cc1ccc(Br)cc1)c1ccc(NC2CCCCCCC2)c([N+](=O)[O-])c1 (configuration not stated)	.	.	.	102	.	.
Cc1cc(-c2csc(N)n2)c(C)n1Cc1ccco1	92	100	99	71*	93	93
N#C/C(=C\c1ccc(-c2ccc(F)cc2)o1)C(=O)Nc1nc(-c2cccs2)cs1	95	102	105	99	92	99
CCCC(NC(=O)CCc1c(C)c2cc3c(-c4ccccc4)coc3cc2oc1=O)C(=O)O (configuration not stated)	?	100	288*[may fluoresce violet]	103	?	65
CC1CCN(C(=O)CSc2nc(N)c(NC(=O)c3ccccc3)c(=O)[nH]2)CC1	107	107	104	114	102	98
Cc1cc(=O)oc2cc(NS(=O)(=O)c3ccccc3)ccc12	?	93	561*[may fluoresce violet]	95	26	60
CC(Sc1nnc(N)s1)C(=O)NCc1ccc2c(c1)OCO2 (configuration not stated)	101	103	110	80	105	104
COc1ccc(-c2ccc(-c3nc4c(c(=O)[nH]c(=O)n4Cc4ccccc4)n3C)o2)c([N+](=O)[O-])c1	104	79	94	76*	97	99
COc1cccc(C(=O)NCCSCc2c(F)cccc2Cl)c1	90	102	106	110	94	105
COc1cc(/C=C2\C(=N)N3N=C(C)SC3=NC2=O)cc(Cl)c1OCCOc1ccc(NC(C)=O)cc1	105	93	102	88	100	105
Cc1ccc(-c2nc3ncccc3o2)cc1NC(=O)c1sc2ccccc2c1Cl	95	101	103	102	92	99
COc1ccc(OC(C)C(=O)N2CCC(C)CC2)cc1 (configuration not stated)	101	106	101	100	103	101
C[C@@H]1CN([C@@H](C)CO)C(=O)CCCn2nncc2CO[C@H]1CN(C)C(=O)Nc1ccc(N2CCCCC2)cc1	.	.	.	109	.	.
CC1(c2cccc(Br)c2)NC(=O)N(CC(=O)Nc2ccc3c(c2)OCO3)C1=O (configuration not stated)	103	92	92	.	97	96
Cc1ccccc1OCC(=O)Nc1c2c(nn1C(C)(C)C)CS(=O)(=O)C2	107	88	105	.	103	112
CC1(C(=O)OCc2cc(=O)n3cc(Br)ccc3n2)CC1(Cl)Cl (configuration not stated)	59	164*	90	85	88	84
Cc1ccc(N(C(=O)CNC(=O)c2ccco2)C(C(=O)NC2CCCC2)c2cccnc2)cc1C (configuration not stated)	98	186*	195*	104	118	87
SMILES	CIT2-GFP yeast	LAP4 TOR yeast	MEP2 TOR yeast	DSG3 Ab inh	AGP1 TOR yeast	RPL19A TOR yeast
O=C1C=C(NCCc2cc(Br)c(O)c(Br)c2)C(=O)c2ncccc21	.	.	.	58*	.	.
COc1ccc(Cl)cc1C(=O)NCCCn1ccnc1	104	90	104	110	93	106
N#Cc1c2ncn(CC(=O)c3ccc(Br)cc3)c(=O)c2c2n1CCC2	104	106	108	30*	105	99
CSc1nsc(NN)n1	.	.	.	101	.	.
N#Cc1ccccc1Cn1cc(/C=C/[N+](=O)[O-])c2ccccc21	89	156*	84	119	98	93
CCn1c(=O)c(C(=O)CN2CCN(S(=O)(=O)c3cc(C)ccc3C)CC2)c(N)n(Cc2ccccc2)c1=O	110	112	131	88*	115	110
O=C(CCN1C(=O)C2CC=C(Cl)CC2C1=O)NCc1ccco1 (configuration not stated)	98	95	100	87	99	104
Cc1c(CC(C)C)nc(N)c(C#N)c1-c1ccccc1	123	102	350*	108	29	67
COc1ccc(NS(=O)(=O)c2cccc3ccccc23)cc1	87	183*	93	111	96	71
O=C(N/N=C/C(Br)=C/c1ccccc1)C(O)c1ccccc1 (configuration not stated)	?	97	121	100	27	63
CC(C(=O)N1CCCC1)N(c1ccc(Cl)cc1)S(C)(=O)=O (configuration not stated)	.	.	.	99	.	.
O=C(CNC(=S)NC(=O)c1ccccc1Br)c1ccccc1	109	93	108	6.1*	95	106
CCOC(=O)N1CCN(c2cc(=O)n(C3CCCCC3)c(=O)[nH]2)CC1	?	60	266*[may fluoresce violet]	107	?	62
COc1ccnc(N=CNOCc2ccc(Cl)cc2)c1C#N	?	89	226*[may fluoresce violet]	90	20	45*[may fluoresce violet]
CCOc1cccc(Cc2c[nH]c(=O)[nH]c2=O)c1	.	.	.	109	.	.
COc1ccc(C(=O)NN=C(Cc2ccccc2)Cc2ccccc2)cc1OC	111	90	112	0.8*	96	100
Nc1ccc(CC2SC(=O)NC2=O)cc1 (configuration not stated)	?	132	416*[may fluoresce violet]	100	?	51
CCOc1ccc(N2CC(C(=O)Nc3ccccc3N3CCCC3)CC2=O)cc1 (configuration not stated)	90	102	97	111	96	90
CCN(CC)S(=O)(=O)c1ccc(N/N=C/c2cc(OC)c(OC)cc2OC)nc1	?	88	201*[may fluoresce violet]	63*	22	68
CCC(C)Nc1nc(N)c([N+](=O)[O-])c(Nc2ccccc2OC)n1 (configuration not stated)	95	115	94	107	94	96
COC(=O)c1ccc(C2C(Oc3ccccc3)C(=O)N2CCc2ccc(F)cc2)cc1 (configuration not stated)	100	106	108	100	100	98

Bioassay records: PubChem BioAssay, NMMLSC
